Source: PubChem BioAssay AID493231 (Broad Institute, 2011)
Entries with a potency or affinity are not part of this list. Activity calls are given as the source filed them. How the calls were made is not given here.

target: Acyl-homoserine lactone acylase PvdQ (Pseudomonas aeruginosa (strain ATCC 15692 / DSM 22644 / CIP 104116 / JCM 14847 / LMG 12228 / 1C / PRS 101 / PAO1)) (UniProt Q9I194); experiment: P. aeruginosa PvdQ acylase inhibitors, dose response, biochemical, fluorescence, plate reader and imaging, cherry-picks (AID 493231); conditions: purified PvdQ acylase, fluorogenic substrate; series mostly up to 10 µM;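 further: more negative values mean stronger inhibition of the acylase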
Sequence (Q9I194 whole entry, looked up): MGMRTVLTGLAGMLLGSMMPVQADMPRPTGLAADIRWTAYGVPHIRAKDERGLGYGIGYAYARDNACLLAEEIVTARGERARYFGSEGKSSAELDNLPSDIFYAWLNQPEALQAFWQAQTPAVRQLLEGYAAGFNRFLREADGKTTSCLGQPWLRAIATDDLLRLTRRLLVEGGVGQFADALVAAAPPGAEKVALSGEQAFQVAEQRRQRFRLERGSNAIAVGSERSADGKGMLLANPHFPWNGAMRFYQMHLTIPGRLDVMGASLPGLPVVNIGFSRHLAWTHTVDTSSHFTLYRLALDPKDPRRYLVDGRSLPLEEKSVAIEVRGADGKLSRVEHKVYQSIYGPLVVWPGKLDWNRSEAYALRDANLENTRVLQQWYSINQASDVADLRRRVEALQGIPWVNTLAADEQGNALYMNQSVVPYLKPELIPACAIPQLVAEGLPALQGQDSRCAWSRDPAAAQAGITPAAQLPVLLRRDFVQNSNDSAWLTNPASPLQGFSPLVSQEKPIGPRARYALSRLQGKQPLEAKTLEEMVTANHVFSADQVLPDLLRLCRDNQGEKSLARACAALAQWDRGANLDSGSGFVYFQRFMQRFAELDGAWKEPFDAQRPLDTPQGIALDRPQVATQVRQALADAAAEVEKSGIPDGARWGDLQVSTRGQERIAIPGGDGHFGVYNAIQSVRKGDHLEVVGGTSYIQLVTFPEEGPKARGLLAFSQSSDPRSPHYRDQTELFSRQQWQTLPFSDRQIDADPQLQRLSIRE

outcome, inactive:
COc1ccc(-c2cc3cccc(OC)c3oc2=O)cc1
CNC(=S)N/N=C/c1cc(C)n(-c2ccc(Cl)c(Cl)c2)c1C
Cc1ccc2[nH]c(=O)c(CC=C(Cl)Cl)c(C)c2c1
NC(=O)c1cc(Sc2ccccc2)nc2ccccc12
COc1cccc(Nc2nc(Nc3ccc(Cl)c(C(=O)O)c3)nc(C)c2[N+](=O)[O-])c1
O=[N+]([O-])c1ccc2c(c1)Cc1cc(F)ccc1-2
CS(=O)(=O)N1CCN(C(=O)Nc2ccccc2)CC1
O=C(CCc1ccccc1)Nc1ccc2c(c1)OCO2
CCSc1ccc(-c2cccc([N+](=O)[O-])c2)nn1
CCCc1nnc(NC(=O)Cn2cnc3ccccc3c2=O)s1
Cc1ccsc1C(=O)NCCC(c1ccccc1)c1ccccc1
O=C(N/N=C/c1cccnc1)C1CC1(c1ccccc1)c1ccccc1 (stereo unspecified)
CC1(OC(=O)CCc2ccccc2)C(=O)C=C2C=C(c3ccc(C#N)cc3)N(Cc3ccccc3)C=C2C1=O (stereo unspecified)
Cc1cccc2c(=O)cc(C)n(Cc3ccccc3)c12
CC1CCCCC1NS(=O)(=O)c1ccc(S(=O)(=O)N2CCCC2)cc1 (stereo unspecified)
O=C(Nc1nc2cc3c(cc2s1)OCO3)C1=COCCO1
O=C(CSc1n[nH]c(=O)n1Cc1ccco1)c1ccc2c(c1)OCCO2
COc1ccccc1OCCC(=O)OCC(=O)c1c(N)n(C)c(=O)n(C)c1=O
Cc1onc(-c2ccccc2)c1C(=O)c1c[nH]c(C(=O)NCCCN2CCOCC2)c1
c1ccc(-c2cnc(C3CCCCC3)o2)cc1
CN(CC1CCCN(CCc2ccc(F)cc2)C1)C(=O)CCC(F)(F)F (stereo unspecified)
O=C1C=C(c2ccccc2)OC(c2ccccc2)O1 (stereo unspecified)
CCOC(=O)c1ccc(N2CCN(c3ccccc3F)CC2)c(NC(=O)Nc2cccc(OC)c2)c1
O=C(CN1C(=O)C2C3C=CC(C4CC34)C2C1=O)Oc1ccccc1 (stereo unspecified)
CC(=O)N/C(=N/c1nc(C)cc(C)n1)Nc1ccc(C)cc1C
Cc1ccc2nc(-c3ccc(O)cc3)oc2c1
CN=C1S/C(=C\c2ccc(SC)cc2)C(=O)N1C
COc1ccc2cc(C)c3nnc(SCC(=O)Nc4cc(OC)c(OC)cc4C(=O)O)n3c2c1
CCOC(=S)SCC(=O)Nc1nccs1
CC(C)Cn1nc(C(=O)Nc2nnc(C3CC3)s2)c2ccccc2c1=O
O=C(Cc1cccc(NC(=O)C2CCN(C(=O)C3CCCCC3)CC2)c1)Nc1cccc(C(=O)N2CCCCC2)c1
Cc1cc(C)nc(NS(=O)(=O)c2ccc(NC(=O)c3ccc(N4C(=O)CCC4=O)cc3)cc2)n1
COc1ccc(Nc2nnc(-c3ccc(C)cc3)c3ccccc23)cc1C(=O)N1CCCCC1
Cc1cc(C)n2c(SCC(=O)Nc3ccc(F)cc3)nnc2n1
O=C(NCCCn1ccnc1)c1nn2c(C(F)(F)F)cc(-c3ccccc3)nc2c1Cl
COc1ccc(OCCCC(=O)Nc2cccc(SC)c2)cc1
